This is part of a sample that, as a whole, favours compounds with a hit. Of some 83,000 tested, about 20% had one in any assay.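 For each line, cells grew in 96-well plates with the test compound present at a single concentration for 48 hours.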 Calls of active or inactive are those of the source. The calls were made as follows: active = growth percent below 10; inactive = the rest.
What follows are compounds tested on HL-60(TB) leukemia (assay: NCI-60 one-dose screen, 48 h (100 = growth as untreated, 0 = no growth, -100 = all killed)). Settings: 10 µM unless noted.
With `Fc1cnc(NC2CC2)nc1-c1cnc2ccc(N3CCOCC3)cn12` the growth was -15.5% (active). `CCN(CC)CCSc1ncnc2c1cnn2-c1ccc(S(N)(=O)=O)cc1` was tested, and the growth was 72.4% (inactive). With `CCN(CC)CCN1C(=O)c2c(c(C)c3c(oc4cc(O)ccc43)c2C)C1=O` the growth was -50.6% (active). With `Cn1cc(C(=O)c2nc(-c3c[nH]c4ccc(F)cc34)no2)c2cc(F)ccc21` the growth was 70.5% (inactive).

Reference: PubChem BioAssay (NCI)
